High-throughput results (PubChem BioAssay)
Only some compounds are listed: those with a hit (about 1.2% of all), similar ones and a draw of the others.
PI5P4K alpha inh: inhibitors of human PI5P4K alpha; P48426; PI5P4Kalpha enzyme, ADP-Glo luminescence, 60 min; stronger effect = lower value; max response, %; hit rate 1.2% among 330,000; active = max response of -50% or lower; inconclusive = between -30% and -50%; inactive = -30% or higher; also: value at the top dose of about 77 µM
Target sequence (P48426 whole entry, looked up): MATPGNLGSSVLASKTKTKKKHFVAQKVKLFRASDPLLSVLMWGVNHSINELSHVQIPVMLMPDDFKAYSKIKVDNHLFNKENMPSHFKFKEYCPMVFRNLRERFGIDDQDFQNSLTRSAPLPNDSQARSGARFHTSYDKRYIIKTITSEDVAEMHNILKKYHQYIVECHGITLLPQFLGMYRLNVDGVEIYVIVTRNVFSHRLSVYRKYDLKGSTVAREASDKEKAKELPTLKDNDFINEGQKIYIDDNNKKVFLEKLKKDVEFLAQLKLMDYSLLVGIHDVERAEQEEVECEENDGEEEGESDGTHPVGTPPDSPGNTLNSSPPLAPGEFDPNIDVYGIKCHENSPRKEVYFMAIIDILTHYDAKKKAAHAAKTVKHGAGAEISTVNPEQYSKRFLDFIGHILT
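Reactions run in 0.038 M HEPES pH 7.4, 0.28 mM EGTA, 0.1% CHAPS and 5% DMSO, with PI5P4Kalpha, substrate, compound and 5 microM ATP final, one hour at room temperature. Readout is ADP-Glo luminescence.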
PI4K2A inh: blocks human PI4K2A kinase activity; Q9BTU6; purified PI4K2A, ADP-Glo luminescence, 1 h; stronger effect = lower value; activity change, negative = inhibition, % at 76.9 µM; hit rate 0.13% among 420,000; AID 1346378; in the data active = activity change below about -50%; inconclusive = mostly about -30% to -49%
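Compounds are screened against recombinant PI4K2A using PI as substrate and ATP, the latter dispensed at 300 microM. Reactions run one hour at ambient temperature before ADP-Glo detection; full inhibition defined by wells lacking enzyme.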
GoLoco inh red: RGS12 GoLoco-Gai1 interaction inhibition | hit rate 0.44% among 230,000 | Gai1:RGS12 GoLoco peptide FP, rhodamine, 10 min | P63096 | Potency, µM (top dose mostly 61.6 µM), actives largely listed as inhibitors; active = well fitted inhibition curve with a large enough effect, not every such curve was filed as active; inactive = no such curve, though single readings can be large or run the other way; also: nearly all actives have a fitted effect of over 30% in size
GCN5L2 inh: inhibitors of human GCN5L2 histone acetyltransferase | Q92830 | GCN5L2 HAT assay, ThioGlo1 CoA-SH fluorescence | Potency, µM (titrated, usually from 58.9 µM), actives largely listed as inhibitors | hit rate 0.21% among 390,000
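Compounds, pin-transferred from DMSO stocks, meet 20nM GCN5L2 for 15 min before the reaction begins with H3(1-25) peptide (75uM) and acetyl-CoA (70uM). Thiol-reactive ThioGlo1 reports CoA release over 20 min at room temperature.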
Pin1 inh: inhibitors of human Pin1; Potency, µM (highest dose often 115 µM), most hits filed as inhibitors; Q13526; Pin1 FP peptide displacement, HiFluor488, 10 min; hit rate 0.009% among 390,000; active = well fitted inhibition curve with a large enough effect in the polarisation, with a control signal flat, not every such curve was filed as active; inconclusive = small, poorly fitted or top-dose-only effect, or effect the other way, or a change in a side signal; inactive = no such curve, though single readings can be large or run the other way; the % refers to the polarisation
Target sequence (Q13526 whole entry, looked up): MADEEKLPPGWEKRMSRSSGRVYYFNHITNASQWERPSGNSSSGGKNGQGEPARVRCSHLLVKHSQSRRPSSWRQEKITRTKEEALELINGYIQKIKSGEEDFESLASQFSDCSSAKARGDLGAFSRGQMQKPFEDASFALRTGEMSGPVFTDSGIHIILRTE
Tb PGK inh: inhibitors of T. brucei phosphoglycerate kinase. PGK/GAPDH coupled, Kinase-Glo luminescence, 60 min. Potency, µM (highest dose often 57.5 µM), hits mostly inhibitors. AID 602233. hit rate 0.043% among 380,000; also: nearly all actives have a fitted effect of over 60% in size
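Luminescent ATP detection (Kinase-Glo Plus) follows a 60-minute room-temperature incubation, with wells lacking PGK as controls. Buffer: 100 mM TEA (pH 7.6), 5 mM MgCl2, 0.01% Tween-20. Coupling enzyme GAPDH (100 nM final) supplies unstable 1,3-BPG in-well.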
Numbers stand for hits; . = inactive; ? = inconclusive; / = no result shown. Unless noted, calls follow the shape of the dose curve; as a rule, active = well fitted curve in the direction sought with a large enough effect; inconclusive = small, poorly fitted or top-dose-only effect, or another doubt; inactive = no such curve, though single readings can be large; an effect the other way counts as inactive or inconclusive.

SMILES	PI5P4K alpha inh	PI4K2A inh	GoLoco inh red	GCN5L2 inh	Pin1 inh	Tb PGK inh
COc1ccc(/C=N/NC(=O)c2ccccc2O)cc1Cn1cc([N+](=O)[O-])cn1	.	.	.	.	.	.
CSc1nc(-c2cccs2)c(C#N)c(=O)[nH]1	?	.	.	.	.	.
CCc1ccc(S(=O)(=O)NCc2cccnc2)cc1	.	.	/	.	.	.
COc1cccc(C(=O)O/N=C(\N)c2ccccn2)c1	-73	-73	/	.	.	14µM
COc1cc(/C=C2\CCCc3c2nc2ccccc2c3C(=O)O)cc(Br)c1O	.	.	/	.	.	.
CCCCN(CCO)CCCC	.	.	16µM	.	.	.
CCOC(=O)c1ccc2c(c1)C1C=CCC1C(C(=O)O)N2 (stereo unspecified)	/	/	.	20µM	/	/
C#CCOCCOCCOCCNc1nc(N2CCN(C(=O)CCCCCCCCCCNC(=O)Cn3cc(C[C@@H](C)O)nn3)CC2)nc(N2CCN(C(=O)CCCCCCCCCCNC(=O)[C@H](CO)n3cc(CCCSC)nn3)CC2)n1	.	.	/	.	.	.
Cc1ccc(-c2csc3ncnc(SCC(=O)O)c23)cc1	-70	.	.	.	.	.
COc1ccccc1N1C(=O)C2CC(C)=C(C)CC2C1=O (stereo unspecified)	/	.	.	.	.	/
O=C(CCNC(=O)C1CCN(S(=O)(=O)c2ccccc2)CC1)NCc1ccc(Cl)cc1	.	.	/	?	.	.
CCCC(=O)N(C1CC(C)C(C#N)(C#N)C1(C#N)C#N)N(C)C (stereo unspecified)	.	.	11µM	.	.	.
O=[N+]([O-])c1cccc(Cl)c1Cl	/	/	3.2µM	/	/	/
Cc1ccc(CNC(=O)Cn2c(-c3cccs3)cc3cc(Cl)ccc32)cc1	/	.	/	.	.	.
Nc1c(S(=O)(=O)O)cc(Nc2ccc(Cl)cc2)c2c1C(=O)c1ccccc1C2=O	/	/	/	28µM	/	/
COc1ccc(-c2coc3c2c(C)cc2oc(=O)cc(C)c23)cc1	/	.	/	.	.	.
S=c1[nH]nc(-c2n[nH]c3c2CCC3)n1N=Cc1ccco1	/	.	/	/	/	/
Cc1ccccc1-n1c(SC/C(O)=C(\C#N)c2nc3ccccc3[nH]2)nnc1-c1ccncc1	?	.	.	.	.	.
O=S(=O)(c1ccc(F)cc1)N1CCC(Oc2ccc(-n3cnnn3)cc2)CC1	/	.	/	.	.	.
CC(C)n1c(=S)[nH]c2scc(-c3cccs3)c2c1=O	-82	.	.	18µM	?	.
O=C(O)CSc1ncnc2sc3c(c12)CCCC3	-58	.	.	.	.	.
COc1cc(-c2c(C#N)c(N)nc3[nH]c(=S)[nH]c(=O)c23)ccc1O	-67	.	/	.	.	.
Cn1nnc(NC(=S)NC(=O)/C=C/c2ccco2)n1	-71	.	.	.	/	.
COc1ccc(Cc2nc3ccc(C(=O)N4CCCCC4CO)cc3o2)cc1OC (stereo unspecified)	.	.	/	/	/	.
COc1ccc2ccccc2c1/C=N/N1C(=O)CSC1=S	.	.	.	.	.	.
SMILES	PI5P4K alpha inh	PI4K2A inh	GoLoco inh red	GCN5L2 inh	Pin1 inh	Tb PGK inh
Cc1ccc2nc(-c3ccc(N)cc3)sc2c1	.	.	.	.	.	.
CC(C)(C)OC(=O)NCCCCC1=CC2=CC(=O)C(C)(O)C(=O)C2=CO1 (stereo unspecified)	-80.5	.	.	/	.	.
O=C(NC(=S)Nc1ccccc1)c1ccc(-c2ccccc2)cc1	.	.	.	.	.	.
NC(=S)N/N=C/c1cccnc1	/	.	/	.	/	/
Cc1cc(F)ccc1NC(=O)CCS(=O)(=O)c1cccc2nsnc12	/	.	/	.	.	.
COc1ccc(C(=O)CSc2cc(C)[nH]c(=O)n2)cc1	-63	.	/	.	?	.
CCn1c(=S)[nH]c2c(=O)n(C)c(=O)n(C)c21	-69	.	/	/	.	.
O=C(/C=C/c1ccc(Br)cc1)NC(=S)NNC(=O)c1ccco1	-52	.	.	.	?	.
NC(=O)c1cc(-c2csc(NCCc3ccccc3)n2)ccc1O	.	.	/	.	.	.
O=C1Oc2ccccc2C(=O)C1C(CC(O)c1ccc(-c2ccc(Br)cc2)cc1)c1ccccc1 (stereo unspecified)	/	/	/	22µM	/	/
COc1cc(O)oc1C=Nc1ccc(C(=O)O)cc1	.	-50	.	.	.	?
Cc1cccc(Nc2nnc(SCC(O)=C(C#N)c3nc4ccccc4[nH]3)s2)c1	-61	.	/	/	.	.
COc1cccc(NC(=O)c2sc3nc(C)c(C(=O)Nc4ccc(C)cc4C)c(-c4cccs4)c3c2N)c1	/	.	/	17.8µM	?	.
Cc1ccccc1/C=N/n1c(-c2cc(-c3ccccc3)n[nH]2)n[nH]c1=S	.	.	.	.	.	.
CCn1cc(/C=C(\NC(=O)c2ccccc2Cl)C(=O)N2CCOCC2)c2ccccc21	.	.	/	.	.	.
COc1cccc(/C=N/N2C(=O)CSC2=S)c1O	-55.0	.	.	.	.	.
COc1ccc(-c2c(Cc3ccccc3)nc(NC(=O)c3ccccc3F)n2C)cc1	/	.	/	/	/	/
CC(C)(C)C(=O)/C(C#N)=C/c1cccs1	.	.	.	.	.	.
Nc1c(S(=O)(=O)O)cc(Nc2cccc3ccccc23)c2c1C(=O)c1ccccc1C2=O	/	/	/	13µM	/	/
Cc1cc(NC(=O)CSc2ncnc3sc4c(c23)CCC(C)C4)no1 (stereo unspecified)	/	/	.	.	/	/
O=C(CSc1nc2[nH]c(=O)cc(O)c2s1)Nc1cccc(Br)c1	?	.	/	.	.	.
O=c1c2ccccc2sn1-c1ccccc1F	-106	.	/	/	/	.
COc1ccc2nc3c(cc2c1)Cc1ccccc1-3	/	/	.	/	/	/
COC(=O)C1=C(C)N(CCCC(=O)O)C(=O)NC1c1ccc(C#N)cc1 (stereo unspecified)	-63.4	.	/	/	.	.
O=C(O)c1ccc(-c2cccc([N+](=O)[O-])c2)o1	.	.	.	.	/	.
SMILES	PI5P4K alpha inh	PI4K2A inh	GoLoco inh red	GCN5L2 inh	Pin1 inh	Tb PGK inh
CN1CC[n+]2c(CN3C(=O)c4ccccc4C3=O)csc21	.	.	18µM	.	.	.
Cc1ccc(Nc2nnc(SCC(=O)c3ccc(O)cc3O)s2)cc1	-56	.	/	.	.	.
COP(=O)(OC)OC(c1ccc(Cl)cc1)P(=O)(OC)OC (stereo unspecified)	/	.	.	.	/	/
CSc1nc2sc3c(c2c(=O)n1C1CCCCC1)CCN(C)C3	.	.	.	.	.	.
CCOC(=O)CSc1n[nH]c(=S)s1	?	.	.	25µM	.	.
COc1ccc(/C=c2\s/c(=C\C(=O)C(C)(C)C)[nH]c2=O)cc1O	-72	.	.	.	.	.
CC(C)=CC[C@@H](O)C1=CC(=O)c2c(O)ccc(O)c2C1=O	/	/	.	25µM	/	/
Cc1[nH]cnc1C(=O)N/N=C/c1c(Cl)cccc1Cl	?	-69	/	.	.	?
